# Experimental data: PubChem BioAssay (NCI)
# This is part of a sample that, as a whole, favours compounds with a hit. Of some 83,000 tested, about 20% had one in any assay.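 Each cell line was grown in a 96-well plate and treated with one concentration of compound for 48 hours. Values below 10 were considered active.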 A number with no mark means an inactive call. Activity calls are given as the source filed them.
# Test system: UACC-62 melanoma
# Assay: NCI-60 one-dose screen, 48 h (100 = growth as untreated, 0 = no growth, -100 = all killed)
# Settings: 10 µM unless noted
# Description: Growth inhibition of the UACC-62 human tumor cell line is measured as a screen for anti-cancer activity. Cells are grown in 96 well plates and exposed to the test compound for 48 hours. Compounds are tested at a single concentration, which is 10^-5 M for most compounds. The reported endpoint is percent growth (GI% or GIPRCNT), where numbers from 0 - 100% represent growth inhibition, and numbers from -100% - 0 represent cell death. For example, a value of 40 represents 60% growth inhibition. A value of 0 means no net growth occurred over the course of the experiment. A value of -40 indicates 40% of cells at the beginning of the experiment died by the end of the experiment. A value of -100 means all cells are dead at the end of the experiment.
# NCI-60 Human Tumor Cell Lines Screen was performed using the standard one-dose NCI protocol, which is described in more detail at https://dtp.cancer.gov/discovery_development/nci-60/default.htm.
# Compounds with GIPRCNT values below 10 were considered active. Activity score was based on GIPRCNT using the following formula: […]
# Score is 0 for GIPRCNT values of 100 or above, 50 for GIPRCNT values of 0, and 100 for GIPRCNT values of -100.
row,SMILES,growth
1,COC(OC)C1(c2ccccc2)NC(=O)NC1=O (stereo not given),106%
2,COc1ccc2c(c1)C(=O)/C(=C/c1cccc(OCC(=O)c3ccccc3)c1)O2,67%
3,C=C(C)[C@@H]1C/C=C(\COC(=O)[C@H](OC(C)=O)C(NC(=O)c2ccccc2)c2ccccc2)CC[C@H]2O[C@]2(C)CC/C=C(\C)CC1 (stereo not given in full),62.3% [5 µM]
4,O=C(NCCNc1nccc(-c2c(-c3cccc(O)c3)nc3sccn23)n1)c1ccccc1O,0.528% (active)
5,CCNc1cc(S(=O)(=O)O)ccc1C,105%
6,COc1ccc(/C=C/C(=O)/C=C(/C=C/c2ccc(OC)c(OC)c2OC)OB(F)F)c(OC)c1OC,35.4%
7,O=C(Cn1c2ccccc2c2ccncc21)N/N=C/c1c[nH]c2ccccc12,21.2%
8,FC(F)(F)c1cn(CC2CNC2)c2ncnc(Cl)c12,102%
9,COc1cccc(-c2nc3sccn3c2-c2ccnc(NCCNC(=O)Nc3cccc(C(F)(F)F)c3)n2)c1,50.5%
10,CC(C)[C@@H]1NC(=O)[C@]2(C)CSC(=N2)c2ccnc(c2)CNC(=O)C[C@@H](/C=C/CCS)OC1=O,-36.7% (active)
11,NC(CSC(c1ccccc1)(c1ccccc1)c1ccc(F)cc1)C(=O)O (stereo not given),35.5%
12,CCOC(=O)C1CN(Cc2ccccc2)C(=O)C1=O (stereo not given),103%
13,O=C(O)c1cn(C2CC2)c2cc(N3CCN(C(=O)CSc4nc(NS(=O)(=O)c5ccccc5)cc(=O)[nH]4)CC3)c(F)cc2c1=O,83.8%
14,COc1ccc(NC(=O)COCCOCCNC[C@@H]2C(=O)O[C@H]3[C@H]2CC/C(COC(=O)OC/C2=C/CC[C@@]4(C)O[C@H]4[C@H]4OC(=O)[C@@H](CN(C)C)[C@@H]4CC2)=C\CC[C@@]2(C)O[C@@H]32)c(O)c1C(N)=O,43%
15,COc1ccc(-c2nnc(SCC(=O)N3CCN(c4cc5c(cc4F)c(=O)c(C(=O)O)cn5C4CC4)CC3)o2)cc1OC,97.7%
16,COc1cc(Nc2ncccc2C(=O)Nc2nc3ccc(F)cc3s2)cc(OC)c1OC,24.4%
17,Cc1cc(C)c(O)c(C(=O)CC(Br)C(=O)O)c1 (stereo not given),95.7%
18,Cc1c(NC(=O)c2sc3nc4c(cc3c2N)CN(Cc2ccccc2)CC4)cccc1C(F)(F)F,37.2%
19,Cc1cc2c(cc1C)N(C(=O)CCl)CCN2C(=O)CCl,-43.1% (active)
20,COc1ccc2c(c1)nnc1c3cccnc3[nH]c21,-0.424% (active)

row,SMILES,growth
1,S=c1n(CNc2ccc(Cl)nn2)nc(-c2cc(Cl)cc(Cl)c2Cl)n1/N=C/c1ccc(Cl)cc1,90.4%
2,O=C(Nc1ccc(-n2ccc3c(NC(=O)c4ccccc4)nccc32)cc1)Nc1ccc(Cl)c(Cl)c1,-46.4% (active)
3,CC(C)CCC[C@@H](C)[C@H]1CC[C@H]2[C@@H]3CC=C4N(c5ccccc5)C(=O)CC[C@]4(C)[C@H]3CC[C@]12C,98.9%
4,Cc1[nH]c2ccc(F)cc2c1CCNC(=O)C1CCN(C(=O)c2ccc(-c3ccccc3)cc2)CC1,55%
5,COc1ccc(-c2cnc(-c3ccc(F)cc3)[nH]2)cc1,82.2%
6,O=C(Nc1ccc(-n2cc(-c3ccncc3)c(-c3ccc(O)c(Cl)c3)n2)cc1)c1cc(Cl)cc(Cl)c1,65.9%
7,CC[C@@]1(O)C(=O)OCc2c1cc1n(c2=O)Cc2c-1nc1ccccc1c2/C=N/OC(C)(C)C,-58.6% (active)
8,O=C1CCC(c2c(O)cc(O)c3c(=O)c(O)c(-c4ccc(O)c(O)c4)oc23)N1 (stereo not given),88.5%
9,COc1cc(NC(C)CCCN2C(=O)c3ccccc3C2=O)c2nc(C)ccc2c1OC (stereo not given),74.9%
10,O=[N+]([O-])c1ccc(NS(=O)(=O)c2cc(Cl)ccc2Cl)c2ccccc12,17.1%
11,C=CC(=O)NC(=O)Nc1ccccc1Cl,93.4%
12,CC(Cc1cccc(C(F)(F)F)c1)NCCOC(=O)c1ccccc1 (stereo not given),102%
13,CCOC(=O)c1cnc2c(OC)ccc(OC)c2c1Cl,109%
14,COc1ccc(CNc2nc3ccccc3c3c(=O)c4ccccc4sc23)cc1OC,68.8%
15,CCOC(=O)CSc1nnc(-c2cc3c([nH]c4ccccc43)c(-c3cccc(O)c3)n2)n1-c1ccc(C)cc1,85.2%
16,COc1ccc(/C=C2/C(=O)Nc3cc(Cl)c(-c4csc(N)n4)cc32)cc1,37.6%
17,COc1ccc(-c2coc3c(CO)c(O)ccc3c2=O)cc1,32.5%
18,Cc1ccc(-c2cn3cc([N+](=O)[O-])ccc3n2)cc1,82.6%
19,CCN(CC)CCNC(=O)c1c(C)[nH]c(/C=C2\C(=O)Nc3cc(NC(=O)NC(=O)c4ccc(OC)cc4F)ccc32)c1C,104%
20,COc1ccccc1P(c1ccccc1OC)c1ccccc1OC,90%
